A selection: hits, their analogues and other compounds. The true share with any hit is near 1.4%.
EPAC2 ag: EPAC2 (human) agonism | Q8WZA2 | EPAC2 activation, biochemical qHTS; response scale: 100% = 6.5 mM cAMP response | Potency, µM (top dose mostly 154 µM), for the others: at the top dose activation, hits mostly activators | 360,000 compounds, 0.079% hits | AID 720711; note: potency is the fitted concentration of half-maximal effect; nearly all actives have a fitted effect of over 50% in size
Target sequence (Q8WZA2 whole entry, looked up): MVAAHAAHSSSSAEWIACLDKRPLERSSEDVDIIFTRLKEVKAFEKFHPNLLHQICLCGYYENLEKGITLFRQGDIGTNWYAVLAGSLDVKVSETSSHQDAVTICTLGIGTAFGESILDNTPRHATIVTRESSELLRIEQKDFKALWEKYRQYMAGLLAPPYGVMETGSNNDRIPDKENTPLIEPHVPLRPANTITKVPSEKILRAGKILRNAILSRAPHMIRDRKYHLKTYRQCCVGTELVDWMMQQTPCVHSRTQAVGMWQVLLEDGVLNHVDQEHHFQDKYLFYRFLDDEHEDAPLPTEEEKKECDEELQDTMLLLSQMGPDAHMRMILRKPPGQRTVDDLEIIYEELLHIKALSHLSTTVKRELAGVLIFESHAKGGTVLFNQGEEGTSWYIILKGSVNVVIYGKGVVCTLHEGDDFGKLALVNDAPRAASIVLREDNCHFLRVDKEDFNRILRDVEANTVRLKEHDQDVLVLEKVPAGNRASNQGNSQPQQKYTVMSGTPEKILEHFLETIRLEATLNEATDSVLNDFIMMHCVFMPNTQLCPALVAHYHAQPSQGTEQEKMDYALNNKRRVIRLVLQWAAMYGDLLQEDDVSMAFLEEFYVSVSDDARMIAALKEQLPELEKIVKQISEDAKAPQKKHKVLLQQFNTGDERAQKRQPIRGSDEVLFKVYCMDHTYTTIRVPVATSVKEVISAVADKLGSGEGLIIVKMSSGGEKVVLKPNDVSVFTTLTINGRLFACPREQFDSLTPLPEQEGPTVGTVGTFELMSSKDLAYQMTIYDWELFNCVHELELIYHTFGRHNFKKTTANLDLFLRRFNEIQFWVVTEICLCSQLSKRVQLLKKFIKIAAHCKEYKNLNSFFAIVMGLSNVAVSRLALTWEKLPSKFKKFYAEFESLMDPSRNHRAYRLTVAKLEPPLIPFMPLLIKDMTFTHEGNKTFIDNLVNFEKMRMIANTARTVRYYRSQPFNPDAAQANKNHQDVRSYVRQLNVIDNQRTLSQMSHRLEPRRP
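qHTS, titration series. 100 nM EPAC2 / 250 nM Rap1B-BODIPY-GDP / 50 uM GDP; RT; ex 480/em 540 nm, 5-min reads to 30 min. Norm. to 6.5 mM cAMP = activation.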
EPAC1 antag: blocks human EPAC1 exchange factor | EPAC1 GEF assay, Rap1b-BODIPY-GDP exchange fluorescence | Potency, µM (doses to about 115 µM), without a hit: at the highest dose activity change, negative = inhibition, usual class: inhibitors | 360,000 compounds, 0.14% hits | AID 720709;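 note: potency is the fitted concentration of half-maximal effect; plate controls were vehicle for no effect and positive control for full effect; nearly all actives have a fitted effect of over 50% in size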
KCNH2 3.1 inh: blocks the human KCNH2 3.1 channel isoform; activity change, % (tested at about 1.8 µM); AID 720553; 340,000 compounds, 0.95% hits; U2OS KCNH2 3.1, thallium flux FluxOr; active compounds read low;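 active = maximum activity change below -70%; inconclusive = maximum activity change from -70% to -50%; inactive = maximum activity change above -50%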;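 note: thallium influx rate constant from kinetic fluorescence after stimulation buffer; % is set by controls: 0 for no effect and ±100 for the full control effect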
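Steps: virus added to U2OS suspension (4 h, RT, dark); medium with 10% FBS added, cells plated, 37 C overnight; FluxOr/Red40 loading buffer 45 min RT; stimulation buffer, 2 min kinetic read; rate constant normalized.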
EPAC2 antagonist: blocks human EPAC2 exchange factor; Potency, µM (series often up to 114 µM), without a hit: top-dose activity, negative = inhibition, usual class: inhibitors; AID 720708; EPAC2 GEF exchange of Rap1B-BODIPY-GDP, fluorescence; 360,000 compounds, 0.18% hits; note: potency is the fitted concentration of half-maximal effect; % is set by controls: 0 for no effect and ±100 for the full control effect; nearly all actives have a fitted effect of over 45% in size
hERG WT inh: blocks the wildtype human KCNH2 potassium channel; Q12809; U2OS, BacMam KCNH2, thallium flux FluxOr; active compounds read low; activity change, % at 1.84 µM; 340,000 compounds, 0.37% hits; AID 720551;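 active = maximum activity change below -70%; inconclusive = maximum activity change between -70% and -50%; inactive = maximum activity change above -50%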; note: % is set by controls: 0 for no effect and ±100 for the full control effect
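U2OS cells transduced with wild-type KCNH2 virus are loaded with FluxOr dye for 45 min, and thallium flux is measured in kinetic reads before and after stimulation buffer. Rate constants are normalized to DMSO controls.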
EPAC1 ag: EPAC1 (human) agonism. O95398. EPAC1 agonist qHTS, biochemical assay; response scale: 100% = response to 6.5 mM cAMP. Potency, µM (titrated, usually from 154 µM), inactives show at the top dose activation, actives largely listed as activators. 360,000 compounds, 0.073% hits. AID 720707; note: potency is the fitted concentration of half-maximal effect; nearly all actives have a fitted effect of over 60% in size
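Normalized to 6.5 mM cAMP, activity reflects EPAC1-catalysed release of BODIPY-GDP from Rap1B, followed kinetically over 30 min at 480 nm excitation, 540 nm emission. Reaction contained 100 nM EPAC1, 250 nM Rap1B-BODIPY-GDP, 50 uM GDP.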
Active calls of the source: *; u = inconclusive; x = not tested or not shown; + = active, no number. Unless noted, calls come from the whole dose curve; as a rule, active = well fitted curve in the direction sought with a large enough effect; inconclusive = small, poorly fitted or top-dose-only effect, or another doubt; inactive = no such curve, though single readings can be large; an effect the other way counts as inactive or inconclusive.

SMILES	EPAC2 ag	EPAC1 antag	KCNH2 3.1 inh	EPAC2 antagonist	hERG WT inh	EPAC1 ag
COc1ccc(NC(=O)NCCCN2CCc3ccccc3C2)cc1	3%	-18%	-5	3%	33	-16%
C=C(C)C(=O)Nc1cccc(C2=NOC3(C2)C[C@@H](C(N)=O)N(C(=O)c2cc([N+](=O)[O-])cc([N+](=O)[O-])c2C)C3)c1 (stereo not given in full)	1%	-17%	2	6%	5	-5%
O=C(Nc1ccc(N2CCN(C(=O)c3ccccc3)CC2)c(Cl)c1)c1ccc(Br)o1	14%	10%	-102*	14%	-12	4%
CC(C)(C)c1ccc(C(=O)NCC2CCCN2S(=O)(=O)c2ccccc2)cc1 (stereo not given)	-4%	u	14	-25%	-6	45µM*
CCC1=NN(C(=O)c2ccc(Br)cc2)C(O)(c2ccccc2)C1 (stereo not given)	1%	88%	x	-7%	-10	112µM*
CCc1nn(C)c(N)c1C	6%	5%	7	14%	-6	-3%
O=C(O)CCCCCNC(=O)c1cccc(Br)c1	-3%	8%	-3	5%	3	5%
COc1ccc(-c2cc(=O)oc3c(O)c(O)ccc23)cc1	2%	35µM*	-3	-16%	4	1%
COc1ccc(/C=C2\SC(=S)N(CCC(=O)N3CCCCC3)C2=O)cc1	-4%	-12%	6	-4%	1	3%
NC(=O)c1ccsc1NC(=O)CSc1nncs1	-1%	-4%	6	16%	-12	5%
Cc1cccn2c(=O)c3cc(C#N)c(=NC(=O)c4ccccc4)n(Cc4ccco4)c3nc12	-7%	89µM*	-6	u	-2	0%
Cc1ccc(NC(=O)C2CCN(S(=O)(=O)c3ccc4c(c3)CCCC(=O)N4)CC2)c(Br)c1	-6%	-24%	-1	3%	3	-10%
C[C@H](CO)N1C[C@H](C)[C@H](CN(C)C(=O)Cc2ccccc2)OCc2cnnn2CCCC1=O	-4%	16%	18	7%	-264*	-10%
CN(C)CCCN(C(=O)CCc1ccccc1)c1nc2ccc(Br)cc2s1	5%	-23%	-87*	-23%	-36	5%
CCc1nc2ccc(C(=O)NCc3ccc4c(c3)OCO4)cn2c1N(C)C(=O)Cc1ccccc1	3%	-8%	x	-3%	x	5%
CCOc1cc(S(=O)(=O)N2CCN(Cc3ccccc3)CC2)ccc1Br	11%	-3%	-82*	4%	-10	-3%
Cc1ccc(S(=O)(=O)Nc2cc(-c3ccccc3)nn2C)cc1	9%	12%	-29	3%	-5	4%
COc1ccccc1/C=C(/C(=O)OCC(=O)Nc1cc(C)ccc1C)c1ccccc1	4%	5%	-3	30%	+	2%
CCCCn1c(N)c(N(CCC(C)C)C(=O)C2CC(=O)N(c3ccc4c(c3)OCCO4)C2)c(=O)[nH]c1=O (stereo not given)	-9%	-26%	-4	2%	-2	-5%
O=C(CSc1nc2ccccc2o1)NCc1ccc2c(c1)OCO2	5%	12%	14	22µM*	-2	-9%
CCc1cc2cc(C)cc(C)c2[nH]c1=S	4%	-12%	-96*	5%	-1	1%
CC1CCCCN1S(=O)(=O)c1ccc(N(C(=O)c2cnccn2)C(C(=O)NC2CCCCC2)c2cccs2)cc1 (stereo not given)	4%	-17%	7	-2%	-71*	14%
Cc1ccc(S(=O)(=O)Nc2ccc3c(c2)nc(CCN2CCN(c4ccccn4)CC2)n3C)cc1	7%	6%	-96*	-7%	-41	8%
CC/S(C)=N/S(=O)(=O)c1ccc(C)cc1 (stereo not given)	1%	14%	-16	11%	-7	3%
O=c1c2cccnc2[nH]c(=S)n1CCCN1CCN(c2ccccc2F)CC1	-2%	-9%	-8	-3%	17	3%
SMILES	EPAC2 ag	EPAC1 antag	KCNH2 3.1 inh	EPAC2 antagonist	hERG WT inh	EPAC1 ag
C[C@@H]1CN([C@H](C)CO)C(=O)CCCn2nncc2CO[C@@H]1CN(C)C(=O)Nc1cccc2ccccc12	9%	-3%	11	-1%	-77*	8%
Cn1c(O)c(N=NC(=O)CNC(=O)/C=C/c2ccccc2)c2ccccc21	5%	-10%	-184*	1%	6	-2%
COCCN=c1scc(-c2ccccc2)n1/N=C/c1c[nH]c2ccccc12	18%	-10%	-3	-5%	-11	19%
COc1ccc(C(=O)Nc2ccc(NC(=O)c3cccs3)c(OC)c2)cc1Cl	6%	0%	-83*	-2%	2	-6%
COc1ccc(-c2cc(=O)oc3cc(OC(C)C(=O)O)ccc23)cc1 (stereo not given)	-3%	0%	16	1%	6	0%
CCN1C(=O)N[C@@H](c2ccccc2)[C@@H](C(=O)OC)[C@H]1C	6%	-18%	3	4%	-20	-6%
COc1ccc(S(=O)(=O)NNC(=O)c2cccs2)cc1	1%	1%	-104*	15%	-2	-2%
Cc1csc2c(N3CCC(C(=O)O)CC3)ncnc12	4%	4%	-20	6%	0	-1%
Nc1c(C(=O)NCC2CCCO2)sc2nc3c(c(-c4ccco4)c12)CC/C3=C\c1ccco1 (stereo not given)	-11%	20µM*	6	-2%	4	-5%
CCc1cccc(CC)c1NC(=O)C(NS(=O)(=O)c1cccs1)c1ccccc1 (stereo not given)	-5%	-11%	-3	3%	-8	0%
COc1ccc(S(=O)(=O)NNC(=O)c2cc3ccccc3o2)cc1	5%	7%	x	3%	42	1%
CCCN1CCC(=O)N([C@H](CSc2ccc(Br)cc2)Cc2ccccc2)CC1	6%	4%	-101*	-19%	-89*	-12%
OCC1CSC(=S)N1Cc1ccccc1 (stereo not given)	2%	-14%	x	-3%	x	1%
C/C(=N\NC(=O)CSc1nc2ccccc2o1)c1cccc(O)c1	-4%	-8%	-116*	2%	5	19%
CC1CCN(CCc2nc3cc(NC(=O)COc4ccc(Cl)cc4)ccc3n2C)CC1	2%	-18%	-96*	3%	11	11%
CCCNC(=O)c1ccc(N2CCC3(CC2)CC(c2cccc(Br)c2)=NO3)c(NC(=O)c2ccccc2)c1	0%	0%	-42	28%	-37	-13%
CC1(C(=O)Nc2cccc3ccccc23)CCN1C(=O)Cc1ccc(Cl)cc1Cl (stereo not given)	17%	-21%	x	-23%	x	4%
